Screening results (PubChem BioAssay)
TSG101-PTAP inh: qHTS Assay for Iinhibitors of HIV-1 Budding by Blocking the Interaction of PTAP/TSG101 | Tumor susceptibility gene 101 protein (Homo sapiens), Q99816 | Fluorescence polarization, FITC-PTAP peptide / Tsg101 binding | Potency, µM (titrated, usually from 115 µM), inactives show at the highest dose activity change, negative = inhibition, most hits filed as inhibitors | 340,000 tested, under 10 active | AID 493005, 2010; active = well fitted inhibition curve with a large enough effect in the main read-out, with a control signal flat, not every such curve was filed as active; inconclusive = small, poorly fitted or top-dose-only effect, or effect the other way, or a change in a side signal; inactive = no such curve, though single readings can be large or run the other way; note: % of control where 0% means no effect
Target sequence (Q99816 whole entry, looked up): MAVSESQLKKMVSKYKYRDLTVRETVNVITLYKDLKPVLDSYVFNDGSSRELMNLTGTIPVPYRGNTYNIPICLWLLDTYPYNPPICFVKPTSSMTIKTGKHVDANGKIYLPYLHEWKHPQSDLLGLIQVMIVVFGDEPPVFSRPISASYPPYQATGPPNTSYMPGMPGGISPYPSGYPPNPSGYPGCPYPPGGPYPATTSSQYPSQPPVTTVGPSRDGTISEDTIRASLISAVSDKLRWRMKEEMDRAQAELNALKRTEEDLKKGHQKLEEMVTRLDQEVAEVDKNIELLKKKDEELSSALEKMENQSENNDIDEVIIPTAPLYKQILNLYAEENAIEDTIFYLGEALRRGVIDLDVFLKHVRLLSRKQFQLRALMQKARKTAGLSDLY
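Compounds were pin-transferred onto Tsg101 binding domain (10 uM final) in HEPES pH 7.5 buffer, then FITC-PTAP peptide was added at 50 nM final. After 20 min at RT, polarization reported peptide displacement across a qHTS concentration series.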
MCF10A rereplic: A quantitative high throughput screen for small molecules that induce DNA re-replication in MCF 10a normal breast cells | AID 624296, 2012 | Potency, µM (top dose mostly 46.1 µM), for the others: at the top dose activity, positive = re-replication, most hits filed as activators | MCF 10A DNA re-replication, Hoechst nuclear intensity, 48 h | 2.9% of 350,000 active; note: % of control where 0% means no effect; nearly all actives have a fitted effect of over 50% in size
SW480 rerep: A quantitative high throughput screen for small molecules that induce DNA re-replication in SW480 colon adenocarcinoma cells; Potency, µM (series often up to 46.1 µM), without a hit: top-dose re-replication activation, most hits filed as activators; SW480 DNA re-replication, Hoechst DNA content imaging, 48 h; 1.8% of 340,000 active; note: % of control where 0% means no effect; nearly all actives have a fitted effect of over 55% in size
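Image-based DNA-content assay: after two days of treatment, nuclei were labelled with the DNA dye Hoechst and imaged, and hits were compounds raising the count of nuclei showing high fluorescence intensity.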
KB-V1 cytotox: qHTS assay for MDR1-selective chemotherapeutics: Primary screen using the drug-selected MDR subline cells KB-V1; AID 1347076, 2019; 3.4% of 400,000 active; KB-V1 MDR cells viability, CellTiter-Glo, 72 h; Potency, µM (doses to about 46.1 µM), usual class: cytotoxic; note: % is set by controls: 0 for no effect and ±100 for the full control effect; nearly all actives have a fitted effect of over 60% in size
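Following 72 h at 37 degrees C with compound, KB-V1 cell viability was read by CellTiter-Glo luminescence, medium being phenol-red-free DMEM plus 10% FBS; concentration-response parameters came from normalized, curve-fitted qHTS data.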
KB-3-1 cytotox: qHTS assay for MDR1-selective chemotherapeutics: Primary screen using the parental adenocarcinoma cell KB-3-1; AID 1347075, 2019; 1.4% of 400,000 active; KB-3-1 viability, CellTiter-Glo ATP luminescence, 72 h; Potency, µM (series often up to 46.1 µM), most hits filed as cytotoxic; note: % is set by controls: 0 for no effect and ±100 for the full control effect; nearly all actives have a fitted effect of over 60% in size
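Cytotoxicity in the drug-sensitive parental line KB-3-1 was scored as loss of CellTiter-Glo luminescence following 72 h incubation with compound. Values come from curve fitting of normalized concentration-response data.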
RGS4 inh: Inhibitors of Regulator of G Protein Signaling (RGS) 4: qHTS | Transcreener GDP fluorescence polarization, RGS4-accelerated GTP hydrolysis | Potency, µM (top dose mostly 114 µM), for the others: at the highest dose activity change, negative = inhibition, actives largely listed as inhibitors | 0.039% of 390,000 active | AID 504845, 2011; note: % is set by controls: 0 for no effect and ±100 for the full control effect; nearly all actives have a fitted effect of over 75% in size
Target sequence (P49798 whole entry, looked up): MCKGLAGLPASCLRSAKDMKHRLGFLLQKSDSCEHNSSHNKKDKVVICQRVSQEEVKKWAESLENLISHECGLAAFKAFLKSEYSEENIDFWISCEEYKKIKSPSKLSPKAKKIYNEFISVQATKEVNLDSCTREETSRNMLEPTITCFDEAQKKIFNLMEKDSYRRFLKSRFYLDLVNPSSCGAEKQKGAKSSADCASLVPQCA
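MLSMR compounds (23 nl, pin-transferred) preincubated 10 min at room temperature with a 500nM (2x) first reagent, then RGS4 at 900nM (2x) plus Transcreener GDP mix added; fluorescence polarization (620/688 nm) read before and after 90 min at 30 °C.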
Active calls of the source: *; i = inactive; ? = inconclusive; . = not tested or not shown; [ ] = dose if it differs, or a comment. In the library only some 6.6% were active in any assay of this set; here they are far more common. Unless noted, calls come from the whole dose curve; as a rule, active = well fitted curve in the direction sought with a large enough effect; inconclusive = small, poorly fitted or top-dose-only effect, or another doubt; inactive = no such curve, though single readings can be large; an effect the other way counts as inactive or inconclusive. Potency is the fitted concentration of half-maximal effect.

SMILES	TSG101-PTAP inh	MCF10A rereplic	SW480 rerep	KB-V1 cytotox	KB-3-1 cytotox	RGS4 inh
Cc1cc(-n2c(C)cc(C(=O)COc3cc(F)ccc3[N+](=O)[O-])c2C)no1	-1.8%	?	13µM*	i	i	7.8%
COc1cc(Cl)c(S(=O)(=O)NCCc2c(C)[nH]c3c(C)cccc23)cc1Cl	.	.	.	?	?	4.1%
Cc1ccc2nc(N(Cc3cccnc3)C(=O)c3ccco3)sc2c1	.	.	.	.	.	-1.4%
CCn1c(CSc2nc(C)cc(C)n2)nnc1SCC(=O)Nc1ccccc1	-2.3%	7.4%	-7.0%	20.6µM*	i	3.8%
CCCCCc1ccc(OCCCC[n+]2ccc(C)cc2)c(CCCCC)c1	-3.0%	27.8%	20.7%	i	5.8µM*	-2.0%
Cc1ccccc1OCC(=O)N(Cc1ccc(N(C)C)cc1)CC1CCCO1 (centres undefined)	.	.	.	.	.	2.7%
Cc1cc(C(=O)COC(=O)c2ccc(O)cc2O)c(C)n1-c1ccc(OC(F)F)cc1	-0.8%	?	0.5%	?	16.4µM*	-0.4%
Nc1ccnc2c1ncn2[C@@H]1O[C@H](CO)[C@@H](O)[C@H]1O	.	.	.	.	.	480.0%[56.9 µM]
Cc1cccn2c(=O)c(C(=O)NC(C)c3ccccc3)c(O)nc12 (centres undefined)	.	.	.	?	i	15.4%
Oc1ccc(Cl)cc1Nc1nc(NCC2CCCO2)c2ccccc2n1 (centres undefined)	-8.9%	23.1µM*	?	i	i	-4.9%
Cc1ccc(NC(=O)NNC(=O)Cn2nc(-c3ccccc3)c(-c3ccccc3)c(C#N)c2=O)cc1	0.3%	1.46µM*	2.91µM*	i	6.51µM*	-14.6%
COc1ccc2c(c1)[C@H]1[C@H](CO2)[C@H](c2ccccc2)[C@]2(C)C(=O)Nc3ccc(Cl)cc3C(=O)N12	0.8%	7.3%	?	i	i	-9.3%
O=C(NCc1cccs1)C1CCN(c2ccc(S(=O)(=O)N3CCOCC3)cc2Cl)CC1	0.1%	6.51µM*	1.3µM*	3.66µM*	2.31µM*	5.2%
COc1cc2ncnc(NCCc3ccccc3)c2cc1OC	1.1%	2.9%	-1.4%	?	?	6.7%
Cc1cccn2c(=O)c3cc(C(=O)NCc4ccco4)c(=N)n(C4CCCCC4)c3nc12	0.7%	23.1µM*	16.4µM*	?	i	-6.1%
COc1ccc(C2CC(=O)N(Cc3ccccc3)c3c2c(C)nn3-c2nc(C)cc(C)n2)c(OC)c1 (centres undefined)	.	.	.	i	?	-1.1%
CCc1nnc(NC(=O)C2CCN(c3nccc(C)n3)CC2)s1	-11.5%	-0.9%	-5.3%	16.4µM*	i	2.3%
CC(=O)[C@H](CC(C)C)NC(=O)[C@@H](CC(C)C)NC(=O)[C@H](CC(C)C)NC(=O)OCc1ccccc1	.	.	.	.	.	8.44µM*
COc1ccc(CN2COc3ccc4c(-c5ccc(OC)cc5)cc(=O)oc4c3C2)cc1	.	.	.	i	i	8.5%
O=S(=O)(Nc1cccc2ccccc12)c1cccc2ccccc12	.	.	.	.	.	-8.4%
CC(=O)Nc1cccc(-c2ccnc3c2CC(C)(C(=O)NCc2ccc(F)c(F)c2)O3)c1 (centres undefined)	.	.	.	?	14.6µM*	.
COc1ccc(-c2noc(CSc3nnc(-c4ccncc4)n3-c3ccc(C)cc3)n2)cc1OC	.	.	.	i	i	-1.0%
COc1cc(CN(C)C(C)C(=O)Nc2ccc([N+](=O)[O-])cc2Cl)ccc1OC(F)F (centres undefined)	-0.8%	7.4%	2.6%	i	i	-1.9%
Cc1onc(-c2ccccc2)c1C(=O)Nc1ccccc1N1CCOCC1	-5.0%	-0.7%	2.4%	13µM*	i	3.8%
O=c1c(NCCc2ccc(Cl)cc2)nccn1-c1ccccc1	.	.	.	i	i	3.8%
SMILES	TSG101-PTAP inh	MCF10A rereplic	SW480 rerep	KB-V1 cytotox	KB-3-1 cytotox	RGS4 inh
Cc1ncc([N+](=O)[O-])n1CCOC(=O)NC(NCc1ccccc1Cl)C(Cl)(Cl)Cl (centres undefined)	-1.5%	24.6%	?	7.31µM*	?	5.2%
CCn1c(Cn2nnc(-c3ccccc3)n2)nnc1SCC(=O)Nc1ccc(C(C)=O)cc1	-2.8%	10.0%	-0.9%	i	i	2.4%
O=C(/C=C/c1cccs1)c1ccc(NC(=O)c2ccccc2F)cc1	-5.2%	-2.2%	-24.8%	?	i	-6.5%
O=C(CSC1=Nc2ccccc2C2=NC(CCC(=O)NC3CCCCC3)C(=O)N12)Nc1cccc(C(F)(F)F)c1 (centres undefined)	.	.	.	i	i	-1.5%
CCOc1ccccc1CNC(=O)C1CCCN(c2nnc(C)c3c(C)n(-c4ccccc4)nc23)C1 (centres undefined)	-8.3%	14.6µM*	?	?	?	-24.6%
Cn1c(=O)[nH]c(=O)c2c1nc(N1CCCCC1)n2CCCSc1nnnn1-c1ccccc1	1.5%	3.0%	-3.7%	9.2µM*	i	-20.5%
CCOc1ccc(Nc2cc(C)nc(-n3nc(C)cc3C)n2)cc1	-6.5%	?	?	?	0.411µM*	-7.4%
COc1ccc(NC(=O)CSc2nc3ccccc3n2CC(=O)N(C)C2CCCCC2)cc1	.	.	.	i	i	-8.6%
Cc1ccc(S(=O)(=O)Nc2ccc(NC(=O)Nc3cccc(C(F)(F)F)c3)cc2)cc1	-6.4%	?	?	?	?	-1.2%
COc1ccc(C(=O)NCC(=O)OCC(=O)c2ccc3ccccc3c2)cc1	.	.	.	i	i	1.3%
COc1ccc(CNC(=O)c2cn(Cc3ccccc3F)c(=O)s2)cc1	.	.	.	?	i	.
CC1=CC2=NC(=O)/C(=C\c3ccc(-c4cccc(Cl)c4)o3)C(=N)N2O1	5.6%	13.8%	17.6%	?	4.11µM*	?
COc1cccc2[nH]c3ccccc3c(=O)c12	-3.3%	?	?	i	i	-8.5%
CC(=O)N1N=C(c2ccc3ccccc3c2)OC1(C)C	0.9%	?	0.0%	18.4µM*	?	2.0%
Cc1nn(Cc2cccc(C(=O)NC(C)c3ccc(C(C)(C)C)cc3)c2)c(C)c1[N+](=O)[O-] (centres undefined)	-3.7%	?	9.9%	6.51µM*	?	-10.9%
